From PubChem
Pf growth 96h = P. falciparum growth inhibition at 96 hours; P. falciparum luciferase reporter growth, 96 h; Potency, µM (series often up to 28.7 µM), actives largely listed as inhibitors; hit rate 6.9% among 320,000
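Erythrocytes infected with luciferase-expressing P. falciparum were dispensed at 2% hematocrit and 0.05% parasitemia (final), then incubated with compounds 96 hours at 37 C in 5% CO2. Luminescence after detection reagent addition reported growth.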
NS1 function inh = blocks influenza NS1 protein function; Potency, µM (doses to about 46.1 µM); hit rate 0.4% among 270,000; calls by dose curve; note: actives are rising curves; nearly all actives have a fitted effect of over 50% in size
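Read-out: OD600 growth recovery of NS1-expressing budding yeast. Cells grown overnight at 30C in -URA glucose medium, washed, resuspended and diluted 1:100 in 2% galactose assay medium, pH 6.0. Same strain lacking NS1 served as positive control.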
Pf growth 48h = P. falciparum growth inhibition at 48 hours (one generation); hit rate 5.9% among 310,000; Potency, µM (top dose mostly 28.7 µM), actives largely listed as inhibitors; P. falciparum luciferase growth in erythrocytes, 48 h
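Cell-based growth assay: transgenic P. falciparum expressing firefly luciferase, cultured in red cells within RPMI 1640 containing 0.5% w/v Albumax, 24 mM bicarbonate and gentamycin. A drop in luciferase activity indicates inhibition.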
CHX counter = counter-screen hit for Shiga toxin inhibitors, cycloheximide. cell reporter, cycloheximide protein synthesis inhibition counterscreen. max response, %. hit rate 12% among 300,000. AID 2314; in the data active = max response mostly above about 13%, no sharp cut-off; inactive = mostly below about 14%; note: read at 38.3 µM for the half of the compounds with a filed dose
Shiga inhibitor = blocks Shiga toxin action in Vero cells. Vero cells, Shiga toxin protein synthesis inhibition reporter. inhibition, % at 38.7 µM. hit rate 9.2% among 290,000. AID 2315; in the data active = inhibition mostly above about 28%, no sharp cut-off; inactive = mostly below about 43%
FBPA Giardia inh = inhibitors of Giardia lamblia fructose-1,6-bisphosphate aldolase; hit rate 0.71% among 290,000; purified Giardia FBPA; A8B2U2; AID 2451; Potency, µM (doses to about 59.6 µM), actives largely listed as inhibitors; note: nearly all actives have a fitted effect of over 55% in size
Target sequence (A8B2U2 whole entry, looked up): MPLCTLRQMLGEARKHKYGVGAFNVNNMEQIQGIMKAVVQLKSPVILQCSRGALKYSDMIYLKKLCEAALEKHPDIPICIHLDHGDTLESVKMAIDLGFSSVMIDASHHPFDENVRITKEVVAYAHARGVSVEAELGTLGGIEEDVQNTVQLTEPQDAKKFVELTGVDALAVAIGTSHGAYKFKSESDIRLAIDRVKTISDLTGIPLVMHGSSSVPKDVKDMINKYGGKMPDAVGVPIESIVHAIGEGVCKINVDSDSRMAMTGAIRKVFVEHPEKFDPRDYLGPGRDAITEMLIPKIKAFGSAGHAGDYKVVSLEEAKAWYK
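Giardia FBPA (40 nM reagent) was preincubated 10 min at RT with compound (up to 57.5 uM final), then substrate plus GAPDH/TPI/NAD/arsenate coupling system with diaphorase/resazurin was added; resorufin fluorescence (525/598 nm) was read after 20 min.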
Hits are given with their value; - = inactive; ? = inconclusive; . = not tested or not shown; + = active, no number; [ ] = another dose, or the depositor's remark. An excerpt weighted towards active compounds, which were near 21% of everything screened. Unless noted, calls come from the whole dose curve; as a rule, active = well fitted curve in the direction sought with a large enough effect; inconclusive = small, poorly fitted or top-dose-only effect, or another doubt; inactive = no such curve, though single readings can be large; an effect the other way counts as inactive or inconclusive.

SMILES | Pf growth 96h | NS1 function inh | Pf growth 48h | CHX counter | Shiga inhibitor | FBPA Giardia inh
CCC(C)(C)NS(=O)(=O)c1cc(CN2C(=O)c3cccnc3C2=O)ccc1OC | - | - | - | - | - | -
O=C(CCCCCN1C(=O)c2ccccc2C1=O)NCc1ccccn1 | ? | - | - | - | - | -
Cc1cc2nc(C)n(CCCNC(=O)Nc3ccc(C#N)cc3)c2cc1C | - | - | 10.4µM | - | - | -
O=C(Nc1ncccn1)c1ccc([N+](=O)[O-])cc1 | - | . | - | - | - | -
COCCC(=O)N1CCC(Oc2ccc(C(=O)NCc3cccc(C)n3)cc2)CC1 | - | - | - | - | - | .
CCC(=O)c1c[nH]c(C(=O)NCCc2ccccn2)c1 | - | - | - | 26 | - | -
O=C(Nc1ccccc1)Nc1ccc(Cl)c([N+](=O)[O-])c1 | - | - | ? | 37 | 81 | -
CCCc1ccc2oc(C(=O)N3CCC[C@H]3CO)c(C)c2c1 | ? | - | - | 41 | 29 | -
CC1CCN(S(=O)(=O)c2ccc3c(c2)CCC(=O)N3CC(=O)Nc2cccc(C#N)c2)CC1 | ? | . | 11.7µM | . | . | .
CCCC1([C@H](O)C/C=C/[C@H]2[C@H](O)CC(=O)[C@@H]2CCCCCCC(=O)OC)CCC1 | . | . | . | - | - | -
COc1cc(Cc2cc(N)nc(N)n2)cc(OC)c1OC | ? | - | ? | - | - | -
Cc1occc1-c1nnc(SCC(=O)Nc2ccc3c(c2)OCO3)n1CC1CCCO1 (stereo unspecified) | - | - | - | - | - | -
Cc1cc(C)cc(COc2ccc3c(C)c(CC(=O)O)c(=O)oc3c2C)c1 | - | - | . | - | - | -
C/C(=N\NC(=O)CNC(=O)c1cccs1)c1ccc(Cl)c(Cl)c1 | - | - | - | - | - | -
Cc1nc(Sc2ccccc2)c(C#N)cc1-c1ccccc1 | ? | - | ? | 28 | 50 | -
Cc1ccccc1CSc1nnc(C)c(=O)n1N | - | - | - | - | - | -
COc1ccccc1N1CCN(/N=C/c2cc(OC)c(O)c(OC)c2)CC1 | - | - | - | - | - | -
O=C(NCc1cccnc1)C1CCC(CNS(=O)(=O)c2cccc3nsnc23)CC1 (stereo unspecified) | - | - | - | - | - | -
O=C(Cn1ncc2c(=O)oc3ccccc3c21)NCCC1=CCCCC1 | 9.28µM | - | - | - | - | -
COc1ccc(C2Nc3ccccc3C(=O)N2Cc2ccco2)cc1COc1ccccc1F (stereo unspecified) | 4.1µM | - | . | - | - | -
Cc1ccccc1Nc1oc(-c2ccccc2)nc1-c1ccccc1 | . | . | . | . | . | -
CCSC[C@@H](N)C(=O)O | . | - | . | . | . | .
CCOC(=O)c1ccc(C(=O)OCC)nc1 | - | - | - | 16 | 35 | -
O=C(O)Cc1ccc(-n2cccc2)cc1 | - | . | - | - | - | -
Cn1c2ccccc2c2n[nH]c(=O)nc21 | ? | . | - | - | - | -
SMILES | Pf growth 96h | NS1 function inh | Pf growth 48h | CHX counter | Shiga inhibitor | FBPA Giardia inh
Cc1ccc(C(NC(=O)c2ccccc2)C(Cl)(Cl)Cl)cc1 (stereo unspecified) | ? | - | 12µM | - | - | -
CNC(=O)C1Cc2ccccc2CN1S(=O)(=O)c1ccc(OC)c(OC)c1 (stereo unspecified) | - | - | ? | - | . | -
COc1ccc(-c2csc(NC(=O)/C(N=Nc3ccccc3)=C(\C)O)n2)cc1 | - | - | - | - | - | -
COc1ccc(-c2ccc(CCC(=O)O)n2NC(=O)c2cccs2)cc1 | - | - | - | 21.9 | - | -
CC(C)CCN1CCN(C2CCN(c3ccccc3)CC2)CC1CCO (stereo unspecified) | - | - | - | - | - | -
CCN(C(=O)COC(=O)c1ccc2c(c1)OCO2)c1c(N)n(Cc2ccccc2)c(=O)[nH]c1=O | - | . | - | . | . | .
CC(C)Oc1ccc(C(=O)Nc2ccc([N+](=O)[O-])cc2)cc1 | - | . | -[5.75 µM] | 37 | 119 | -
Clc1ncnc2scc(-c3ccccc3)c12 | ? | - | ? | - | - | -
COc1cc(SC)ccc1C(=O)Nc1nccs1 | - | - | - | 28 | + | -
CCOc1cccc(CNCCc2c(C)[nH]c3ccc(OC(F)(F)F)cc23)c1O | ? | - | 1.85µM | - | - | -
Cc1ccc(NC(=O)c2c(C)nc(Nc3nc4ccccc4o3)nc2C)cc1 | - | - | - | - | - | -
COc1ccc(C(=O)N/N=C2\CCc3ccccc32)cc1OC | - | - | - | 29.6 | - | -
N[C@H](C(=O)O)[C@H](OCc1ccccc1)C(=O)O | . | . | . | . | . | -
COc1ccc(-n2cc(CN3CCC(OC)CC3)c(-c3cccc(F)c3)n2)cc1 | - | - | 10µM | - | - | -
O=c1c(-c2ccc(O)cc2)coc2cc(OC3OC(CO)C(O)C(O)C3O)cc(O)c12 (stereo unspecified) | - | - | - | 22 | 68 | -
S=C(c1cn(CCOc2cccc3ccccc23)c2ccccc12)N1CCCC1 | ? | - | 13µM | - | - | -
CCC1(c2ccc(F)cc2)NC(=O)N(CC(=O)Nc2ccc(-c3nc4ccc(C)cc4s3)cc2)C1=O (stereo unspecified) | - | - | - | 39 | 107 | -
O=C(c1ccc(S(=O)(=O)N2CCCCCC2)cc1)N1CCN(c2ccccn2)CC1 | . | - | 13µM | - | - | -
COc1ccccc1-n1c(N)c(C(N)=O)sc1=S | - | - | - | - | - | ?
COc1ccc(OCCNc2cc(N3CCCCC3)ccc2[N+](=O)[O-])cc1 | ? | - | ? | - | - | -
Cc1ccc(NC(=O)[C@H](NC(=O)[C@@H]2Cc3ccccc3CN2)c2ccccc2)cc1 | ? | - | - | 25 | 45 | .
Cc1ccc(NC(=O)CSc2nnc(C3CC3)n2CC2CCCO2)c(C)c1 (stereo unspecified) | - | - | - | - | - | -
Cc1cc(C)nc(NS(=O)(=O)c2ccc(Br)s2)c1 | ? | - | . | - | - | ?
Cc1csc2nc(CSc3nc4ccccc4o3)cn12 | - | - | - | 53 | 71 | ?
COc1ccc(-c2[nH]ncc2/C=N/NC(=O)c2cccc([N+](=O)[O-])c2)cc1OC | - | - | - | - | - | -
SMILES | Pf growth 96h | NS1 function inh | Pf growth 48h | CHX counter | Shiga inhibitor | FBPA Giardia inh
O=C(Nc1ccccc1C(=O)N/N=C/c1ccccc1)c1ccco1 | - | - | - | 27.3 | 86.5 | -
Cc1ccc(C(=O)c2cc([N+](=O)[O-])ccc2N2CCOCC2)cc1C | ? | - | - | - | - | -
COC(=O)CSc1nc2cc(C)ccc2cc1C#N | - | - | - | 46 | 108 | -
O=C(CSc1cccc2cccnc12)N1CCCC1 | -[5.75 µM] | - | - | 41.9 | 37.4 | -
CCCCc1c(C)c2ccc(OC)c(/C(C)=N\O)c2oc1=O | - | - | - | 19 | - | -
CSc1nc(N)nc(SCC(=O)c2ccccc2)c1C#N | - | ? | - | 19.1 | - | -
Nc1c2c(nc3c1CCCC3)CCCC2 (tested in a mixture with another compound) | - | - | ? | - | - | -
